# Reference: the supplement of paper PMC10037445
# Whole data set: some 2,900 compounds, median “NF-kB SEAP reporter activity, fold change vs agonist alone” near 0.99, cut for the highest 2% near 2.6. Only a selection was taken, and the highest values are over-represented in it overall.
# How the values were obtained:
# RAW-Dual [1] = assay: NF-kB SEAP reporter activity, fold change vs agonist alone; cytotoxicity flag (confluency mask): not cytotoxic; higher = enhanced NF-kB activity
# Outline: (§1)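 Library stock was pin-tooled at 50 nL into 384-well plates of RAW-Dual macrophages (50,000 cells/well, DMEM), followed 1 h later by a PRR agonist, and the cells were kept at 37 °C, 5% CO2. Supernatant collected after 20 hours was read for IRF by QuantiLuc luminescence and for NF-κB by QuantiBlue absorbance at 620 nm. Reporter activity is fold change over agonist-alone wells, and a well counted as cytotoxic when its IncuCyte confluency was below 70% of agonist controls in both mask sets.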
# RAW-Dual [2] = assay: NF-kB SEAP reporter activity, fold change vs agonist alone; cytotoxicity flag (confluency mask): cytotoxic (confluency <70% of control); higher = enhanced NF-kB activity
# Outline: as §1
# RAW-Dual [3] = assay: NF-kB SEAP reporter activity, fold change vs agonist alone; higher = enhanced NF-kB activity; conditions: library stock concentration (final ~1000-fold dilution): 10 mM
# Outline: as §1
# [4] = agonist: ODN 1826 (TLR9) 0.5 ug/mL
# [5] = agonist: Pam2CSK4 (TLR2/6) 0.1 ug/mL
# [6] = agonist: Pam3CSK4 (TLR2/1) 0.1 ug/mL
# [7] = cytotoxicity flag (confluency mask): cytotoxic (confluency <70% of control), agonist: Imiquimod (TLR7) […]
# [8] = cytotoxicity flag (confluency mask): cytotoxic (confluency <70% of control), agonist: MPLA (TLR4) […]
# [9] = cytotoxicity flag (confluency mask): not cytotoxic, agonist: Imiquimod (TLR7) […]
# [10] = cytotoxicity flag (confluency mask): not cytotoxic, agonist: MPLA (TLR4) […]
structure (smiles),measurement,setting,value
COc1cc(C(=O)O)ccc1NC(=O)C1NC(CC(C)(C)C)C(C#N)(c2ccc(Cl)cc2F)C1c1cccc(Cl)c1F (stereo unspecified) (library stock concentration (final ~1000-fold dilution): 10 mM),NF-kB SEAP reporter activity,RAW-Dual [1]; agonist: LPS (TLR4) 0.1 ug/mL,0.272
same,NF-kB SEAP reporter activity,RAW-Dual [1]; [4],0.436
same,NF-kB SEAP reporter activity,RAW-Dual [1]; [5],0.145
same,NF-kB SEAP reporter activity,RAW-Dual [1]; [6],0.285
CC(C)(C)CC1NC(C(=O)NC2CCC(O)CC2)C(c2cccc(Cl)c2F)C12C(=O)Nc1cc(Cl)ccc12 (stereo unspecified) (library stock concentration (final ~1000-fold dilution): 10 mM),NF-kB SEAP reporter activity,RAW-Dual [2]; agonist: LPS (TLR4) 0.1 ug/mL,3.05
same,NF-kB SEAP reporter activity,RAW-Dual [2]; [4],2.82
same,NF-kB SEAP reporter activity,RAW-Dual [2]; [5],0.884
same,NF-kB SEAP reporter activity,RAW-Dual [2]; [6],1.21
CC(C)(C)CC1NC(C(=O)NC2CCC(O)CC2)C(c2cccc(Cl)c2F)C12C(=O)Nc1cc(Cl)ccc12 (stereo unspecified),NF-kB SEAP reporter activity,RAW-Dual [3]; [7],1.55
same,NF-kB SEAP reporter activity,RAW-Dual [3]; [8],2.25
CC(=O)OC1(C(C)=O)CCC2C3C=C(Cl)C4=CC(=O)C5CC5C4(C)C3CCC21C (stereo unspecified) (library stock concentration (final ~1000-fold dilution): 10 mM),NF-kB SEAP reporter activity,RAW-Dual [1]; agonist: LPS (TLR4) 0.1 ug/mL,1.2
same,NF-kB SEAP reporter activity,RAW-Dual [1]; [4],1.01
same,NF-kB SEAP reporter activity,RAW-Dual [1]; [5],0.777
same,NF-kB SEAP reporter activity,RAW-Dual [1]; [6],1.08
CC(=O)OC1(C(C)=O)CCC2C3C=C(Cl)C4=CC(=O)C5CC5C4(C)C3CCC21C (stereo unspecified),NF-kB SEAP reporter activity,RAW-Dual [3]; [9],1.26
same,NF-kB SEAP reporter activity,RAW-Dual [3]; [10],1.21
C[C@H]1[C@@H](O)O[C@@H]2OC3(C)CC[C@H]4[C@H](C)CC[C@@H]1[C@@]24OO3 (library stock concentration (final ~1000-fold dilution): 10 mM),NF-kB SEAP reporter activity,RAW-Dual [1]; agonist: LPS (TLR4) 0.1 ug/mL,3.41
same,NF-kB SEAP reporter activity,RAW-Dual [1]; [4],1.13
same,NF-kB SEAP reporter activity,RAW-Dual [1]; [5],1.1
same,NF-kB SEAP reporter activity,RAW-Dual [1]; [6],0.848
CC1CCC2C(C)C(OC(=O)CCC(=O)O)OC3OC4(C)CCC1C32OO4 (stereo unspecified),NF-kB SEAP reporter activity,RAW-Dual [3]; [9],1.84
same,NF-kB SEAP reporter activity,RAW-Dual [3]; [10],2.5
CC1CCC2C(C)C(OC(=O)CCC(=O)O)OC3OC4(C)CCC1C32OO4 (stereo unspecified) (library stock concentration (final ~1000-fold dilution): 10 mM),NF-kB SEAP reporter activity,RAW-Dual [1]; agonist: LPS (TLR4) 0.1 ug/mL,5.12
same,NF-kB SEAP reporter activity,RAW-Dual [1]; [4],1.67
same,NF-kB SEAP reporter activity,RAW-Dual [1]; [5],1.02
same,NF-kB SEAP reporter activity,RAW-Dual [1]; [6],1.44
C[C@H]1[C@@H](O)O[C@@H]2OC3(C)CC[C@H]4[C@H](C)CC[C@@H]1[C@@]24OO3,NF-kB SEAP reporter activity,RAW-Dual [3]; [9],1.32
same,NF-kB SEAP reporter activity,RAW-Dual [3]; [10],1.97
Nc1nonc1/C(=N\O)Nc1ccc(F)c(Cl)c1 (library stock concentration (final ~1000-fold dilution): 10 mM),NF-kB SEAP reporter activity,RAW-Dual [1]; agonist: LPS (TLR4) 0.1 ug/mL,1.01
same,NF-kB SEAP reporter activity,RAW-Dual [1]; [4],0.882
same,NF-kB SEAP reporter activity,RAW-Dual [1]; [5],0.938
same,NF-kB SEAP reporter activity,RAW-Dual [1]; [6],0.585
Nc1nonc1/C(=N\O)Nc1ccc(F)c(Cl)c1,NF-kB SEAP reporter activity,RAW-Dual [3]; [9],0.904
same,NF-kB SEAP reporter activity,RAW-Dual [3]; [10],0.933
COc1ccc2cc1Oc1ccc(cc1)CC1c3c(cc4c(c3Oc3cc5c(cc3OC)CCN(C)C5C2)OCO4)CCN1C (stereo unspecified) (library stock concentration (final ~1000-fold dilution): 10 mM),NF-kB SEAP reporter activity,RAW-Dual [2]; agonist: LPS (TLR4) 0.1 ug/mL,1.44
same,NF-kB SEAP reporter activity,RAW-Dual [2]; [4],0.251
same,NF-kB SEAP reporter activity,RAW-Dual [2]; [5],1.42
same,NF-kB SEAP reporter activity,RAW-Dual [2]; [6],1.01
COc1ccc2cc1Oc1ccc(cc1)CC1c3c(cc4c(c3Oc3cc5c(cc3OC)CCN(C)C5C2)OCO4)CCN1C (stereo unspecified),NF-kB SEAP reporter activity,RAW-Dual [3]; [7],1.58
same,NF-kB SEAP reporter activity,RAW-Dual [3]; [8],2.32
CN1CCN(Cc2ccc(NC(=O)Nc3ccc(Oc4ccnc(N)n4)cc3)cc2C(F)(F)F)CC1 (library stock concentration (final ~1000-fold dilution): 10 mM),NF-kB SEAP reporter activity,RAW-Dual [2]; agonist: LPS (TLR4) 0.1 ug/mL,0.293
same,NF-kB SEAP reporter activity,RAW-Dual [2]; [4],0.197
same,NF-kB SEAP reporter activity,RAW-Dual [2]; [5],0.0678
same,NF-kB SEAP reporter activity,RAW-Dual [2]; [6],0.129
CN1CCN(Cc2ccc(NC(=O)Nc3ccc(Oc4ccnc(N)n4)cc3)cc2C(F)(F)F)CC1,NF-kB SEAP reporter activity,RAW-Dual [3]; [7],0.146
same,NF-kB SEAP reporter activity,RAW-Dual [3]; [8],0.248
OC1C=C2CCN3Cc4cc5c(cc4C(C1O)C23)OCO5 (stereo unspecified) (library stock concentration (final ~1000-fold dilution): 10 mM),NF-kB SEAP reporter activity,RAW-Dual [2]; agonist: LPS (TLR4) 0.1 ug/mL,1.54
same,NF-kB SEAP reporter activity,RAW-Dual [2]; [4],1.05
same,NF-kB SEAP reporter activity,RAW-Dual [2]; [5],0.33
same,NF-kB SEAP reporter activity,RAW-Dual [2]; [6],0.552
OC1C=C2CCN3Cc4cc5c(cc4C(C1O)C23)OCO5 (stereo unspecified),NF-kB SEAP reporter activity,RAW-Dual [3]; [7],2.07
same,NF-kB SEAP reporter activity,RAW-Dual [3]; [8],1.61
CNCCC(Oc1ccccc1C)c1ccccc1.Cl (stereo unspecified),NF-kB SEAP reporter activity,RAW-Dual [3]; [9],1.52
same,NF-kB SEAP reporter activity,RAW-Dual [3]; [10],1.15
CNCCC(Oc1ccccc1C)c1ccccc1.Cl (stereo unspecified) (library stock concentration (final ~1000-fold dilution): 10 mM),NF-kB SEAP reporter activity,RAW-Dual [1]; agonist: LPS (TLR4) 0.1 ug/mL,1.15
same,NF-kB SEAP reporter activity,RAW-Dual [1]; [4],0.76
same,NF-kB SEAP reporter activity,RAW-Dual [1]; [5],0.791
same,NF-kB SEAP reporter activity,RAW-Dual [1]; [6],1.01
NC(=O)C(=Cn1cnc(-c2cc(C(F)(F)F)cc(C(F)(F)F)c2)n1)c1cncnc1 (library stock concentration (final ~1000-fold dilution): 10 mM),NF-kB SEAP reporter activity,RAW-Dual [1]; agonist: LPS (TLR4) 0.1 ug/mL,0.331
same,NF-kB SEAP reporter activity,RAW-Dual [1]; [4],0.334
same,NF-kB SEAP reporter activity,RAW-Dual [1]; [5],0.13
same,NF-kB SEAP reporter activity,RAW-Dual [1]; [6],0.148
NC(=O)C(=Cn1cnc(-c2cc(C(F)(F)F)cc(C(F)(F)F)c2)n1)c1cncnc1,NF-kB SEAP reporter activity,RAW-Dual [3]; [9],0.765
same,NF-kB SEAP reporter activity,RAW-Dual [3]; [10],0.772
COc1cc2ncnc(Nc3ccc(Oc4ccccc4)cc3C)c2cc1OC.Cl (library stock concentration (final ~1000-fold dilution): 10 mM),NF-kB SEAP reporter activity,RAW-Dual [1]; agonist: LPS (TLR4) 0.1 ug/mL,1.05
same,NF-kB SEAP reporter activity,RAW-Dual [1]; [4],0.422
same,NF-kB SEAP reporter activity,RAW-Dual [1]; [5],0.297
same,NF-kB SEAP reporter activity,RAW-Dual [1]; [6],0.42
COc1cc2ncnc(Nc3ccc(Oc4ccccc4)cc3C)c2cc1OC.Cl,NF-kB SEAP reporter activity,RAW-Dual [3]; [9],1.37
same,NF-kB SEAP reporter activity,RAW-Dual [3]; [10],0.792
CN(C)CC1CCn2cc(c3ccccc32)C2=C(C(=O)NC2=O)c2cn(c3ccccc23)CCO1.Cl (stereo unspecified),NF-kB SEAP reporter activity,RAW-Dual [3]; [7],1.68
same,NF-kB SEAP reporter activity,RAW-Dual [3]; [8],2.13
CN(C)CC1CCn2cc(c3ccccc32)C2=C(C(=O)NC2=O)c2cn(c3ccccc23)CCO1.Cl (stereo unspecified) (library stock concentration (final ~1000-fold dilution): 10 mM),NF-kB SEAP reporter activity,RAW-Dual [2]; agonist: LPS (TLR4) 0.1 ug/mL,3.03
same,NF-kB SEAP reporter activity,RAW-Dual [2]; [4],0.276
same,NF-kB SEAP reporter activity,RAW-Dual [2]; [5],1.55
same,NF-kB SEAP reporter activity,RAW-Dual [2]; [6],1.77
